Screening results: PubChem BioAssay, several laboratories
NALP3 yeast inh: inhibitors of NALP3 inflammasome in yeast | Yeast reconstituted NLRP3/ASC/caspase-1, beta-gal luminescence, 24 h | inhibition, % at 10 µM | 330,000 tested, 0.39% active | AID 2825;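 active = inhibition of 50% or more; inactive = inhibition below 50%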;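 note: plate controls were induced DMSO wells for no effect and uninduced yeast grown without galactose for full effect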
tim10-1 inh: tim10-1 yeast growth inhibition; S. cerevisiae tim10-1 ts strain growth, BacTiter-Glo, 24 h; inhibition, % at 20 µM; 330,000 tested, 2.2% active; AID 463190;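 active = inhibition of at least 40%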;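 note: mutant grown at 25 °C; 0% = DMSO wells with yeast and 100% = wells holding no yeast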
PfHsp90 yeast 2: growth inhibition of yeast expressing Plasmodium Hsp90. S. cerevisiae expressing PfHsp90, BacTiter-Glo ATP, 48 h; yeast lacking PDR1 and PDR3 efflux regulators. inhibition, % at 9.4 µM. 310,000 tested, 0.32% active;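 active = every replicate shows inhibition above about 80%, whatever the replicate mean, limit read from the data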;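 note: 0% = DMSO neutral controls and 100% = 20 µM radicicol positive controls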
SKKanGAS inh: blocks kanamycin growth of S. pyogenes SKKanGAS strain. BacTiter-Glo, 6 h. inhibition, % at 7.5 µM. AID 1662. 300,000 tested, 1.3% active;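 active = mean replicate score, as percent of positive control median, at least 50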;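 note: strain carries kanamycin resistance gene driven by streptokinase promoter and grows in 40 µg/ml kanamycin; loss of luminescence reflects streptokinase promoter inhibition or plain growth inhibition; 0% = median of DMSO wells and 100% = positive control at its reference dose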
TIM10 inh: TIM10 yeast growth inhibition. S. cerevisiae TIM10 strain growth, BacTiter-Glo luminescence, 24 h. inhibition, % at 10 µM. 330,000 tested, 1.4% active. AID 463195;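 active = inhibition of 40% or more at the single tested concentration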;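 note: wild-type TIM10 isogenic control strain grown at permissive 25 °C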
tim23-1 inh: growth inhibitors of tim23-1 mutant yeast; S. cerevisiae tim23-1 growth, BacTiter-Glo luminescence, 24 h; inhibition, % at 20 µM; 330,000 tested, 1.3% active;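 active = growth inhibition of the mutant yeast at or above 50%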;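 note: temperature-sensitive mutant grown at 25 °C; plate controls were DMSO-treated mutant yeast for no effect and medium wells lacking yeast for full effect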
tim10-1 confirm: confirmation of tim10-1 mutant yeast growth inhibitors; 7,400 tested, 56% active; AID 463213; inhibition, % at 20 µM; S. cerevisiae tim10-1 ts strain growth, BacTiter-Glo, 24 h; shares compounds with tim10-1 inh;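 active = inhibition of yeast growth at or above a set limit in either of two repeat tests at 20 µM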;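 note: tim10-1 mutant grown at permissive 25 °C to find synthetic lethal compounds; 0% = DMSO yeast wells and 100% = medium wells without yeast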
Active calls of the source: *; . = not tested or not shown. Sampled rows, rich in hits. Any-hit rate of the full collection: about 4.6%.

SMILES	NALP3 yeast inh	tim10-1 inh	PfHsp90 yeast 2	SKKanGAS inh	TIM10 inh	tim23-1 inh	tim10-1 confirm
COc1ccccc1Nc1c([N+](=O)[O-])cc(C)cc1[N+](=O)[O-]	10.5	-1.3	6.3	-4.2	-18.9	-6.2	.
COc1cccc2sc(Nc3nc(-c4ccccn4)cs3)nc12	13.3	52.1*	107.0*	99.5*	12.7	49.9	34.1*
CCOC(=O)c1sc2nc3c(cc2c1N)COC(C)(CC)C3 (stereo not drawn)	8.8	42.8*	0.7	17.0	34.2	30.7	27.6
C=CCOc1ccc(/C=C2\SC(N3CCCCC3)=NC2=O)cc1	24.3	26.0	3.3	2.2	17.8	13.3	.
C[C@@H]1ON(C)[C@H]2C[C@H]3c4cc(-c5cccc(F)c5)ccc4CCN3C(=O)[C@@H]12	.	.	1.6	.	.	.	.
Cc1ccc(NC(=S)NNC(=O)CSc2nc3ccccc3c(=O)n2-c2ccc(C)cc2)cc1	-2.1	57.1*	-75.6	10.8	32.7	37.2	33.9*
N/C(=N\OC(=O)Cc1cccs1)c1ccc(Br)cc1	-5.6	33.4	16.1	8.5	22.7	15.8	.
CCCC1CC(C(=O)Nc2ccccc2)C(=O)O1 (stereo not drawn)	10.7	-8.1	2.4	4.1	-0.1	-0.5	.
CN1CCN(C(=O)/C=C/c2ccc(C#N)cc2)CC1	3.4	-2.8	5.1	4.9	11.8	6.0	.
CC(=O)N1CCN(c2ccc(NC(=O)C(C)Oc3ccc(Cl)cc3Cl)cc2)CC1 (stereo not drawn)	21.3	44.8*	-36.4	4.4	24.2	18.9	31.0*
CN(/N=C/c1cc(Br)cc(Br)c1O)c1ccccc1	20.4	43.0*	-4.2	-1.9	24.3	19.7	35.3*
CCOCCCn1c(SCC(=O)Nc2ccc(NC(C)=O)cc2)nc2ccccc2c1=O	13.6	-0.9	-6.5	-5.0	9.0	12.6	.
O=C(CSc1cccc[n+]1[O-])Nc1ccccc1C(F)(F)F	-3.6	10.7	.	.	-3.0	8.3	.
CCOc1c(C=C(C#N)C#N)c2ccccc2n1CC	19.4	41.6*	0.9	-0.4	6.9	40.6	26.9
CCc1ccc(/C(C)=N/NS(=O)(=O)c2ccc(OC)cc2)s1	24.4	10.0	-8.8	-0.7	26.7	37.6	.
COc1c(C)cc(Br)cc1C(=O)Nc1cccc(NC(=O)c2ccco2)c1	26.3	42.3*	-0.6	25.7	35.7	42.3	35.8*
COc1ccc(Cl)cc1NC(=O)C(OC)c1ccccc1 (stereo not drawn)	16.0	-10.2	-20.8	8.3	7.8	15.2	.
CCc1cc2ccc(OC)cc2nc1SCC(=O)NNC(=O)c1ccco1	12.1	42.7*	-14.6	4.4	25.8	49.4	23.7
O=[N+]([O-])c1ccccc1/C=C/C=N/n1c(-c2ccccc2)n[nH]c1=S	17.5	41.7*	28.2	4.4	35.5	28.5	36.4*
c1ccc(Nc2nc(-c3ccccn3)cs2)cc1	34.5	45.7*	-8.5	99.7*	33.6	33.4	23.0
CCO/N=C1\C(=O)N(c2ccccc2)c2ccccc21	17.7	13.6	-13.4	-6.1	1.1	36.7	.
CCOC1(OCC)C(c2ccc(N)cc2)C(C#N)(C#N)C1(OCC)OCC (stereo not drawn)	-5.6	41.9*	.	-6.0	39.5	44.2	27.5
COc1cc(N2C(=O)C=CC2=O)ccc1N1C(=O)C=CC1=O	.	.	30.2	.	.	.	.
CC(C)Oc1ccc(C(=O)NC2(C(F)(F)F)NC(=O)N(CCCc3ccccc3)C2=O)cc1 (stereo not drawn)	4.6	42.8*	14.1	32.3	4.0	42.7	30.4
CC(=O)Nc1ccc(-c2csc(Nc3ccccn3)n2)cc1	2.1	62.5*	-23.1	-17.1	-25.6	-5.8	-38.7
Cc1c(C(=O)OCC(=O)NC2CC2)oc2ccc(Br)cc12	11.0	-8.5	.	.	-9.4	12.8	.
O=C1OC(c2ccco2)=N/C1=C\c1ccc(-c2cccc(C(F)(F)F)c2)o1	9.8	45.8*	-0.5	-0.4	26.7	28.5	22.7
CC(=O)Nc1ccc(C2=NN(c3ccccc3)C(c3ccccc3)C2)cc1 (stereo not drawn)	24.9	30.4	-6.2	17.5	20.0	29.6	.
